Screening results (PubChem BioAssay)
GDH-TPI inh: GDH-TPI coupling enzyme inhibitors, primary screen, artefact control for M. tuberculosis FBA inhibitor project, biochemical, absorbance, full deck; GDH-TPI coupled enzyme counterscreen, NADH absorbance; inhibition, % at 4.8 µM; 1.2% of 360,000 active; AID 588335, 2011;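 further: 0% = DMSO wells and 100% = wells lacking the enzyme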
CCHF vOTU inh-1: CCHFV vOTU protease inhibitors, primary screen, biochemical, Pep-AMC substrate, fluorescence. Crimean-Congo hemorrhagic fever virus L polyprotein viral ovarian tumor (vOTU) protease …. inhibition, % at 11.5 µM. 0.55% of 370,000 active. AID 651958, 2012; further: 0% = vehicle wells with enzyme and 100% = no enzyme wells
BH1578 lux ind: inducers of Vibrio cholerae quorum light production without autoinducers, primary screen, BH1578 luxS cqsA deficient, single point; V. cholerae BH1578 lux reporter, luminescence, 6 h; activation, % at 18.7 µM; 0.16% of 350,000 active; in the data active means activation mostly above about 9.7%, no sharp cut-off
Mtb FBA inh: Mtb FBA enzyme inhibitors, primary screen, biochemical, fluorescence, strain H37Rv; 2.3% of 360,000 active; Fructose-bisphosphate aldolase (Mycobacterium tuberculosis (strain ATCC 25618 / H37Rv)), …; inhibition, % at 1 µM; AID 588726, 2011; purified M. tuberculosis FBA, fluorescence read-out; in the data active means inhibition above about 27%;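 further: 0% = vehicle and 100% = reference inhibitor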
Target sequence (P9WQA3 whole entry, looked up): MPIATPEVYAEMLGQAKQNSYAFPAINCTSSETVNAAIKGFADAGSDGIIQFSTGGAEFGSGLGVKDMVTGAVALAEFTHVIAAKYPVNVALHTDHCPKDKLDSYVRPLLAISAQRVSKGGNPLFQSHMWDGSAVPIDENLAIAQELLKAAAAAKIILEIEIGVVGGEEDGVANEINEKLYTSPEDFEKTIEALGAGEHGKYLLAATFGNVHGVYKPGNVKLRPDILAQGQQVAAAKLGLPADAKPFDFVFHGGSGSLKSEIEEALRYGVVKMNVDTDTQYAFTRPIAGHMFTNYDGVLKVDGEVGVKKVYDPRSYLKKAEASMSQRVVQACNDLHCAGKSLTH
CCHF vOTU inh-2: CCHFV vOTU protease inhibitors, confirmation, biochemical, Pep-AMC substrate, fluorescence | shares compounds with CCHF vOTU inh-1 | Recombinant CCHFV vOTU | 17% of 1,900 active | inhibition, % at 11.5 µM | AID 686976, 2013
Starred values were filed as active, the others as inactive. The list is not random: actives were taken first. Their share in the collection is about 3.9%. Unless noted, no stated cut-off is given here; in the data, active means inhibition above about 30%; inactive means the rest.

What do the screens show for `COCCNC(=O)c1cccc(OC2CCN(C(C)COc3ccccc3)CC2)c1` (stereo not given)?
GDH-TPI inh: -10; CCHF vOTU inh-1: 13; BH1578 lux ind: inactive; Mtb FBA inh: 0

Results for Cc1cc(S(=O)(=O)NCCc2ccncc2)cc(C)c1F ?
GDH-TPI inh: 9; CCHF vOTU inh-1: -6; BH1578 lux ind: -1; Mtb FBA inh: 3

Results for O=C(CN(C(=O)CNS(=O)(=O)c1ccc(F)cc1)c1ccccc1F)NCc1ccco1 ?
GDH-TPI inh: 4; CCHF vOTU inh-1: 20; BH1578 lux ind: inactive; Mtb FBA inh: 2

What do the screens show for `CCCCN(CCCC)CCNC(=O)c1cn(C)c2ccc(S(=O)(=O)N(C)C3CCCCC3)cc2c1=O`?
GDH-TPI inh: 1; CCHF vOTU inh-1: 27; BH1578 lux ind: inactive; Mtb FBA inh: -5

What do the screens show for `CC(C)[n+]1ccn(C2=C([O-])c3ccccc3C(=O)/C2=N\S(=O)(=O)c2ccccc2)c1`?
GDH-TPI inh: 8; CCHF vOTU inh-1: 33*; BH1578 lux ind: 0; Mtb FBA inh: -9; CCHF vOTU inh-2: 31*

Results for Cc1c(P(=S)(c2ccccc2)c2ccccc2)[n+]2ccccc2n1C/C=C/c1ccccc1 ?
GDH-TPI inh: 6; CCHF vOTU inh-1: 30*; BH1578 lux ind: 0; Mtb FBA inh: 1; CCHF vOTU inh-2: -33

What do the screens show for `COc1ccc(N2C(=O)C(Cl)=C(Nc3ccccc3OC)C2=O)cc1`?
GDH-TPI inh: 18; CCHF vOTU inh-1: 36*; BH1578 lux ind: 0; Mtb FBA inh: -3; CCHF vOTU inh-2: -5

What do the screens show for `Cc1cc(C)n(CC(=O)NC2CCCc3c2cnn3-c2ccc(C)c(C)c2)n1` (stereo not given)?
GDH-TPI inh: 0; CCHF vOTU inh-1: 10; BH1578 lux ind: 0; Mtb FBA inh: 0

What do the screens show for `CCCCCCCC/C=C\CCCCCCCC(=O)NCCc1ccc(O)c(O)c1`?
GDH-TPI inh: -10; CCHF vOTU inh-1: 30*; BH1578 lux ind: inactive; Mtb FBA inh: -3; CCHF vOTU inh-2: 27

How did Cc1onc(-c2c(Cl)cccc2Cl)c1C(=O)NNc1ccccc1 do in these assays?
GDH-TPI inh: -3; CCHF vOTU inh-1: 6; BH1578 lux ind: -1; Mtb FBA inh: -1

How did COc1cccc(-c2cc(C(F)(F)F)nc(-n3cc(C)cn3)n2)c1 do in these assays?
GDH-TPI inh: 6; CCHF vOTU inh-1: 35*; BH1578 lux ind: -3; Mtb FBA inh: -1; CCHF vOTU inh-2: -9

How did CCN1/C(=C/C=C/c2oc3ccc(-c4ccccc4)cc3[n+]2CC)Oc2ccc(-c3ccccc3)cc21 do in these assays?
GDH-TPI inh: 12; CCHF vOTU inh-1: 37*; BH1578 lux ind: 1; Mtb FBA inh: -19; CCHF vOTU inh-2: 18

How did C=CCNC(=O)c1cccc2c1C(=O)c1ccc(N3CCOCC3)cc1S2(=O)=O do in these assays?
GDH-TPI inh: 2; CCHF vOTU inh-1: 31*; BH1578 lux ind: 0; Mtb FBA inh: -7; CCHF vOTU inh-2: -7

What do the screens show for `CCOc1ccc(N(CC(=O)N2CCCCCC2)S(C)(=O)=O)cc1`?
GDH-TPI inh: 6; CCHF vOTU inh-1: 10; BH1578 lux ind: inactive; Mtb FBA inh: -1

How did COC(=O)c1ccc(COc2nc(C)cc(C)c2C#N)o1 do in these assays?
GDH-TPI inh: 8; CCHF vOTU inh-1: 32*; BH1578 lux ind: -1; Mtb FBA inh: 2; CCHF vOTU inh-2: -2

Results for O=C(c1ccc(Br)o1)N1CCC(c2nc3ccccc3[nH]2)CC1 ?
GDH-TPI inh: -7; CCHF vOTU inh-1: 34*; BH1578 lux ind: 3; Mtb FBA inh: 0; CCHF vOTU inh-2: -27

How did Cc1cccc(OCC(=O)Nc2ccccc2N2CCN(C(=O)C(C)C)CC2)c1C do in these assays?
GDH-TPI inh: -3; CCHF vOTU inh-1: 6; BH1578 lux ind: inactive; Mtb FBA inh: 1

How did CC1=NN(c2ccc(N)cc2)C(=O)C1 do in these assays?
GDH-TPI inh: 11; CCHF vOTU inh-1: 57*; BH1578 lux ind: inactive; Mtb FBA inh: 1; CCHF vOTU inh-2: -9

Results for COc1ccc(/C=N/Nc2nc(C)cc(-c3ccccc3)n2)cc1OC ?
GDH-TPI inh: 30; CCHF vOTU inh-1: 14; BH1578 lux ind: inactive; Mtb FBA inh: 0

Results for CC(=O)OC1=Cc2c(ccc3ccc(=O)oc23)OC1(C)C ?
GDH-TPI inh: 14; CCHF vOTU inh-1: -7; BH1578 lux ind: 0; Mtb FBA inh: 22

What do the screens show for `O=C1C(Cl)=C(N2CCOCC2)C(=O)N1c1cccc(Cl)c1`?
GDH-TPI inh: 17; CCHF vOTU inh-1: 0; BH1578 lux ind: 1; Mtb FBA inh: -1

How did O=C1NC(c2ccc(-c3ccccc3[N+](=O)[O-])o2)C(C(=O)c2ccc(F)cc2)C(O)(C(F)(F)F)N1 (stereo not given) do in these assays?
GDH-TPI inh: 7; CCHF vOTU inh-1: 42*; BH1578 lux ind: -1; Mtb FBA inh: 0; CCHF vOTU inh-2: 5

Results for CCc1c(C(=O)N/N=C/c2ccsc2)csc1C ?
GDH-TPI inh: 2; CCHF vOTU inh-1: 30*; BH1578 lux ind: 0; Mtb FBA inh: -4; CCHF vOTU inh-2: -16

Results for CCc1nnc(N/N=C/c2ccc(N3CCC(C)CC3)c([N+](=O)[O-])c2)n1N ?
GDH-TPI inh: 26; CCHF vOTU inh-1: 88*; BH1578 lux ind: 0; Mtb FBA inh: -5; CCHF vOTU inh-2: -5

How did S=C(Nc1ccc2nsnc2c1)N1CCCCC1 do in these assays?
GDH-TPI inh: 14; CCHF vOTU inh-1: 96*; BH1578 lux ind: 0; Mtb FBA inh: 1; CCHF vOTU inh-2: -15

What do the screens show for `Clc1ccc(-c2ccc(/C=N/Nc3nncc(-c4ccccc4)n3)o2)cc1`?
GDH-TPI inh: 4; CCHF vOTU inh-1: 14; BH1578 lux ind: 0; Mtb FBA inh: -2

What do the screens show for `Cc1[nH]n(-c2ccccc2)c(=O)c1C(C[N+](=O)[O-])c1ccc(Cl)cc1` (stereo not given)?
GDH-TPI inh: 1; CCHF vOTU inh-1: 22; BH1578 lux ind: -2; Mtb FBA inh: 1

How did COc1ccccc1NS(=O)(=O)c1ccc(C)c(C(=O)Nc2ccc(S(=O)(=O)Nc3onc(C)c3C)cc2)c1 do in these assays?
GDH-TPI inh: 3; CCHF vOTU inh-1: 27; BH1578 lux ind: -5; Mtb FBA inh: -1

How did O=C(Nc1ccccc1)c1cc(C2COCCN2C(=O)CCCc2ccccc2)on1 (stereo not given) do in these assays?
GDH-TPI inh: -15; CCHF vOTU inh-1: 5; BH1578 lux ind: -1; Mtb FBA inh: -1

Results for CCCCC[C@@H](C)N1C[C@@H](COCc2ccccc2)Oc2cc(N3CCC[C@@H]3CO)ccc2S1(=O)=O ?
CCHF vOTU inh-1: 35*; CCHF vOTU inh-2: 8

Results for CCCCC[C@@H](C)N1C[C@@H](COCc2ccccc2)Oc2cc(N3CC[C@@H](N(C)C)C3)ccc2S1(=O)=O ?
CCHF vOTU inh-1: 35*; CCHF vOTU inh-2: 2
